Source: PubChem
Sampled rows, rich in hits. Any-hit rate of the full collection: about 15%.
RORg inh – blocks mouse ROR gamma transcriptional activity; P51450; Potency, µM (highest dose often 53.6 µM), inactives show top-dose activity change, negative = inhibition, usual class: inhibitors; 310,000 tested, 5.4% active; Drosophila S2 Gal4-RORgamma UAS-luciferase reporter, 20 h; note: nearly all actives have a fitted effect of over 60% in size
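Stably transfected Drosophila Schneider cells are the test system, with ROR gamma fused to Gal4 and luciferase under UAS control; luminescence is read after 20 hr of 700 uM copper sulfate induction at ambient temperature.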
DT40 TDP1 CPT – growth inhibition of DT40 Tdp1-/-;hTDP1 cells with camptothecin (screen for TDP1 inhibitors) | Potency, µM (doses to about 46.2 µM), without a hit: at the highest dose activity change, negative = growth inhibition, actives largely listed as inhibitors | 420,000 tested, 12% active | chicken DT40 Tdp1-/-;hTDP1 cells + 20 nM CPT, ATP luminescence, 48 h; note: nearly all actives have a fitted effect of over 55% in size
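Chicken DT40 Tdp1-/- cells complemented with human TDP1, 400 cells/well, exposed to compounds plus 20 nM camptothecin for at least 48 h at 37 C; viability read as ATP content by CellTiter-Glo luminescence.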
DT40 TDP1 no CPT – qHTS for Inhibitors of human tyrosyl-DNA phosphodiesterase 1 (TDP1): qHTS in cells in absence of CPT; DT40 Tdp1-/- hTDP1 cells, no CPT, ATP luminescence, 48 h; Potency, µM (highest dose often 46.2 µM), inactives show top-dose activity change, negative = growth inhibition, hits mostly inhibitors; 420,000 tested, 15% active; AID 686978, 2013; note: nearly all actives have a fitted effect of over 55% in size
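Seeded 400 DT40-hTDP1 cells/well (vehicle DMSO, no 20 nM CPT); pinned compounds; ≥48 hr at 37 °C; CellTiter-Glo luminescence as viability measure.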
Gal4-VP16 FLuc – counter-screen for ROR gamma inhibitors: Gal4-VP16 reporter. Drosophila S2 Gal4-VP16 UAS-luciferase, luminescence, 20 h. Potency, µM (doses to about 53.6 µM), for inactives: top-dose activity, negative = inhibition, most hits filed as inhibitors. 310,000 tested, 3.5% active. AID 2546;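 note: Gal4-VP16 expression switched on by copper sulfate through the metallothionein promoter; nearly all actives have a fitted effect of over 50% in size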
12-LOX inh – blocks human arachidonate 12S-lipoxygenase; P18054; purified 12hLO, xylenol orange hydroperoxide absorbance; Potency, µM (doses to about 108 µM), without a hit: top-dose activity change, negative = inhibition, usual class: inhibitors; 580,000 tested, 1.1% active; AID 1671190
Target sequence (P18054 whole entry, looked up): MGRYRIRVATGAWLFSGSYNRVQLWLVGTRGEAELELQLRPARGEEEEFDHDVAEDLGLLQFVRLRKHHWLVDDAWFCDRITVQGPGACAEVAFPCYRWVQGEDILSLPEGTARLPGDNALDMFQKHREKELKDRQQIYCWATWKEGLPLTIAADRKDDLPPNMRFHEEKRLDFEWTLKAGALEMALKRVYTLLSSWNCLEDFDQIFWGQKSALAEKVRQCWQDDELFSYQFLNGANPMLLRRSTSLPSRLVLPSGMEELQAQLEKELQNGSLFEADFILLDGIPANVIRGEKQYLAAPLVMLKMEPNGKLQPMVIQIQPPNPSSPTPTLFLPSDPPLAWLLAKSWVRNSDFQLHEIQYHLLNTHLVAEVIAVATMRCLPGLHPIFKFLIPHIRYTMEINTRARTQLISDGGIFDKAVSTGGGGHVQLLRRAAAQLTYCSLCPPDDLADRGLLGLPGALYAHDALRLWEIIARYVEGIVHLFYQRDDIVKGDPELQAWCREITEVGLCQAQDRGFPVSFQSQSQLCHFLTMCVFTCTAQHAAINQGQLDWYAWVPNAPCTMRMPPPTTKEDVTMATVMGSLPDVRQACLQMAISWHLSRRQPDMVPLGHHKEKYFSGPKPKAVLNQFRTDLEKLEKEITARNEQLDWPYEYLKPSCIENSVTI
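Purified human 12hLO (150 nM final) in 25 mM Hepes, 0.01% Triton X-100, pH 7.0 was preincubated 15 min at room temperature with compound. Then 40 uM arachidonic acid was added, 30 min. Hydroperoxide was read by Fe-XO absorbance ratio 573/405 nm.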
ELG1 repair inh – blocks ELG1-dependent DNA repair in HEK293T cells; 330,000 tested, 2.3% active; Potency, µM (doses to about 46.1 µM), for the others: at the highest dose activity change, negative = inhibition, most hits filed as inhibitors; AID 504467; HEK293T ELG1-luciferase reporter, luminescence, 16 h; DNA damage induced by 5-fluorouridine; note: nearly all actives have a fitted effect of over 55% in size
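HEK293T cells expressing luciferase-tagged ELG1 (2,000/well) received 5-Fluorouridine plus compound or DMSO for 16 hr at 37 °C. Luciferase was read by ONE-Glo luminescence after 30 min at room temperature.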
Active calls of the source: *; ? = inconclusive; · = no result given; [ ] = dose if it differs, or a comment. Calls come from the whole dose curve; as a rule, active = well fitted curve in the direction sought with a large enough effect; inconclusive = small, poorly fitted or top-dose-only effect, or another doubt; inactive = no such curve, though single readings can be large; an effect the other way counts as inactive or inconclusive. % is set by controls: 0 for no effect and ±100 for the full control effect; potency is the fitted concentration of half-maximal effect.

SMILES | RORg inh | DT40 TDP1 CPT | DT40 TDP1 no CPT | Gal4-VP16 FLuc | 12-LOX inh | ELG1 repair inh
COc1ccc(-n2c(=S)[nH]c3cc(C(=O)N4CCN(c5ccccc5)CC4)ccc3c2=O)cc1 | 10µM* | -18% | -30% | ? | -9% | -8%
COCCC1(NS(C)(=O)=O)CCN(C(=O)Nc2ccc3c(c2)OCCO3)CC1 | · | · | · | · | 14% | ·
CC1C(=O)N(Cc2cn(Cc3ccco3)nn2)CCS(=O)(=O)N1Cc1ccc(-c2ccncc2)cc1 (configuration not stated) | · | ? | 21µM* | · | -25% | ·
C=CCSc1nc2sc3c(c2c(=O)n1-c1ccc(C)cc1)CCN(C)C3 | -8% | ? | ? | 12% | ? | -1%
CCOC(=O)c1c(CN2CCN(CCO)CC2)n(-c2ccccc2)c2cc(Br)c(O)cc12 | -9% | ? | 18µM* | -11% | ? | ?
CSc1ccc(OC2(C)CCN(Cc3ccc(C(C)C)cc3)C2)cc1 (configuration not stated) | · | ? | 18µM* | · | ? | ·
CCCNC(=O)C1CCN(c2ccc(S(=O)(=O)N3CCOCC3)cc2Cl)CC1 | ? | 15µM* | -30% | 10% | 4%[57.4 µM] | ?
Cc1ccc(/C=C2\C(=O)ON=C2c2ccccc2)o1 | -9% | -8% | 0% | -4% | ? | 0%
Cc1ccccc1NC(=O)CNc1nc(Nc2ccccc2)nc(Nc2ccccc2)n1 | · | · | · | · | 16µM* | ·
O=C(CN1CCCCCC1)Nc1ccc(Oc2ccccc2)cc1 | 0% | 10% | ? | -6% | -4% | 1%
CN(C(=O)c1cc(-c2ccccc2)c(N2CCOCC2)s1)C1CCS(=O)(=O)C1 (configuration not stated) | · | · | · | · | -15% | ·
COc1cccc(NC(=O)CN(C)C(C)C(=O)Nc2cc(Cl)ccc2OC)c1 (configuration not stated) | · | · | · | · | -6% | ·
CC(C)N(C(C)C)S(=O)(=O)c1ccc(NN)nc1 | 14µM* | ? | ? | ? | 5% | ?
Cc1ccc(NC(=O)C2CCN(S(=O)(=O)c3cccc4nsnc34)CC2)cc1F | · | ? | -26% | · | -24% | ·
CC(=O)Nc1cccc(NC(=O)c2nccnc2-c2nc3ccccc3s2)c1 | · | · | · | · | 1% | ·
C[C@@H]1ON(C)[C@H]2C[C@H]3c4[nH]c5ccccc5c4CCN3C(=O)[C@@H]12 | · | 0% | -16% | · | ? | ·
CCN(CC)c1ccc(NC(=O)CN2CCN(S(=O)(=O)c3cc(Cl)ccc3OC)CC2)cc1 | 35% | ? | 16µM* | -1% | ? | ?
COCCn1c(SCc2cccnc2)nnc1-c1c[nH]c2ccccc12 | -33% | -1% | 0% | -6% | 44% | 1%
Cc1ccc(-c2cn3c(n2)CO[C@@H](CNCc2ccc(Cl)cc2)C3)cc1 | · | · | · | · | 13µM* | ·
CCN(CC)c1ccc(NC(=O)c2ccccc2Br)cc1S(=O)(=O)Nc1ccccc1OC | 37% | 12µM* | 10µM* | ? | 35µM* | -4%
O=C(c1ccccc1)N1CCc2ccccc21 | -7% | 0% | -14% | ? | 0% | 28%
Cn1c(=O)c2c(nc(NCC3CCCC(CN)C3)n2Cc2ccc(Cl)cc2Cl)n(C)c1=O (configuration not stated) | -40% | 4.6µM* | 5.8µM* | 1% | -10% | -17%
CC(C)CCNC(=O)c1cnc2sc(N3CCCCCC3)nn2c1=O | · | 16µM* | 21µM* | · | -32% | ·
Cc1ccc(-c2ccccc2)c(Oc2cccc(C#N)c2C#N)c1 | · | · | · | · | -1% | ·
O=C(c1cc2cc(Cl)ccc2oc1=O)N1CCc2ccccc2C1 | · | · | · | · | -3% | ·
